From PubChem BioAssay (NCATS)
“And” between values parts separate entries of the source, which are not always exact repeats. Identical values can stand only once. Results filed as inconclusive are left out. Where a structure was tested more than once in an assay, its records may differ in their call. The source made the active and inactive calls. The call rests on the fitted dose curve; in most records, active means well fitted inhibition curve with a large enough effect; inconclusive means small, poorly fitted or top-dose-only effect; inactive means flat fitted curve, though single readings scatter.

What was measured:
[1] = tested on: CRL-7250; assay: Cytotoxic Profiling of Annotated Libraries Using Quantitative High-Throughput Screening (AID 1296008); settings: Five cell lines viability, CellTiter-Glo ATP luminescence, 48-72 h; max response: hits give low values; further: potency means the concentration at half of the fitted maximal effect; on max response: on the % scale 0 is the no-effect control and ±100 the full control effect
Method in brief: (§1)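 Compounds were pin-transferred onto cells and incubated 48 or 72 hr at 37 degree Celsius, 95% humidity. CellTiter-Glo was added, plates sat 10 min at room temperature, then ATP-coupled luminescence was imaged as the viability read-out.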

[2] = tested on: HEK293; assay: as above; settings: Five cell lines viability, CellTiter-Glo ATP luminescence, 48-72 h; max response: hits give low values
Method in brief: as §1

[3] = tested on: HaCat; assay: as above; settings: Five cell lines viability, CellTiter-Glo ATP luminescence, 48-72 h; max response: hits give low values
Method in brief: as §1

[4] = tested on: KB-3-1; assay: as above; settings: Five cell lines viability, CellTiter-Glo ATP luminescence, 48-72 h; max response: hits give low values
Method in brief: as §1

[5] = tested on: NIH3T3; assay: as above; settings: Five cell lines viability, CellTiter-Glo ATP luminescence, 48-72 h; max response: hits give low values
Method in brief: as §1

[6] = tested on: HACAT; assay: qHTS assay to identify novel small-molecules to repurpose for Merkel cell carcinoma treatment (AID 1296009); settings: MCC and control cell lines, CellTiter-Glo viability, 72 h; at 44.8 µM (top of the series) unless noted
Method in brief: (§2)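 Viability readout: ATP luminescence (CellTiter-Glo) after 72 hr drug exposure at 37 degree celsius. Dose-response format was 8 points for NPC and 11 points for MIPE; data normalized to in-plate controls.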

[7] = tested on: MCC-13; assay: as above; settings: MCC and control cell lines, CellTiter-Glo viability, 72 h; series mostly up to 46 µM
Method in brief: as §2

[8] = tested on: MCC-26; assay: as above; settings: MCC and control cell lines, CellTiter-Glo viability, 72 h; series mostly up to 46 µM
Method in brief: as §2

[9] = tested on: PAD; assay: qHTS profiling for inhibitors of Plasmodium falciparum proliferation (AID 504749); further: potency means the concentration at half of the fitted maximal effect; settings: P. falciparum in erythrocytes, SYBR Green DNA, 72 h; series mostly up to 28.7 µM
Method in brief: (§3)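 Quantitative HTS: compounds pinned into medium, infected erythrocytes added (0.3% parasitemia, 2.5% hematocrit), 72 h culture at 37 C under 5% CO2. Saponin/Triton lysis with SYBR Green I, overnight RT, then fluorescence read.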

[10] = tested on: PC15; assay: as above; settings: P. falciparum in erythrocytes, SYBR Green DNA, 72 h; series mostly up to 28.7 µM
Method in brief: as §3

[11] = tested on: PC26; assay: as above; settings: P. falciparum in erythrocytes, SYBR Green DNA, 72 h; series mostly up to 28.7 µM
Method in brief: as §3

[12] = tested on: SC27B; assay: as above; settings: P. falciparum in erythrocytes, SYBR Green DNA, 72 h; series mostly up to 28.7 µM
Method in brief: as §3

[13] = tested on: TAB109; assay: as above; settings: P. falciparum in erythrocytes, SYBR Green DNA, 72 h; series mostly up to 28.7 µM
Method in brief: as §3

[14] = tested on: TAB113; assay: as above; settings: P. falciparum in erythrocytes, SYBR Green DNA, 72 h; series mostly up to 28.7 µM
Method in brief: as §3

[15] = tested on: W2; assay: as above; settings: P. falciparum in erythrocytes, SYBR Green DNA, 72 h; series mostly up to 28.7 µM
Method in brief: as §3

[16] = tested on: HEK293T; assay: qHTS assay to identify novel small-molecules to repurpose for Merkel cell carcinoma treatment (AID 1296009); settings: MCC and control cell lines, CellTiter-Glo viability, 72 h; at 44.8 µM (top of the series)
Method in brief: as §2

[17] = tested on: P93_24; assay: qHTS profiling for inhibitors of Plasmodium falciparum proliferation (AID 504749); further: potency means the concentration at half of the fitted maximal effect; settings: P. falciparum in erythrocytes, SYBR Green DNA, 72 h; series mostly up to 28.7 µM
Method in brief: as §3

[18] = tested on: P94_40; assay: as above; settings: P. falciparum in erythrocytes, SYBR Green DNA, 72 h; series mostly up to 28.7 µM
Method in brief: as §3

[19] = tested on: PC49; assay: as above; settings: P. falciparum in erythrocytes, SYBR Green DNA, 72 h; series mostly up to 28.7 µM
Method in brief: as §3

[20] = tested on: TAB165; assay: as above; settings: P. falciparum in erythrocytes, SYBR Green DNA, 72 h; series mostly up to 28.7 µM
Method in brief: as §3
Further: nearly all actives have a fitted effect of over 60% in size.

COc1ccc(-c2coc3cc(O)ccc3c2=O)cc1
inactive: outcome [1] | max response [2] -7.99% | outcome [3] | max response [4] 7.74% | max response [5] -7.78% | outcome [6] | Potency [7] | Potency [8]

CC(=O)Oc1cc2c(s1)CCN(C(C(=O)C1CC1)c1ccccc1F)C2 (centres undefined)
active: Potency [2] 2.96 µM | Potency [4] 4.69 µM
inactive: max response [1] 4.12% | max response [3] 0.622% | max response [4] -10.7% | Potency [7] | Potency [8]

CC1CCC(C(=O)N(c2cc(C#CC(C)(C)C)sc2C(=O)O)C2CCC(O)CC2)CC1 (centres undefined)
inactive: max response [1] -4.19% and 3.8% | max response [2] -1.31% | outcome [3] | max response [4] -8.44% and -2.14% | max response [5] -3.97% | outcome [5] | outcome [6] | Potency [7] | Potency [8]

Cc1cccc(C)c1OCC(C)N (centres undefined)
inactive: outcome [9] | outcome [10] | Potency [11] | Potency [12] | outcome [13] | Potency [14] | outcome [1] | outcome [2] | outcome [3] | max response [4] 6.51% | outcome [5] | outcome [6] | outcome [16] | Potency [7] | Potency [8]
active: Potency [15] 6.01 µM

CCn1cc(C(=O)O)c(=O)c2ccc(C)nc21
inactive: max response [1] 4.8% and -5.54% | outcome [2] | outcome [3] | max response [4] -12% and -6.11% | max response [5] -10.7% and -7.98% | outcome [6] | outcome [16] | Potency [7] | Potency [8]

CC(=O)c1ccc(S(=O)(=O)NC(=O)NC2CCCCC2)cc1
inactive: outcome [17] | Potency [18] | outcome [9] | outcome [10] | Potency [11] | outcome [19] | Potency [12] | Potency [14] | Potency [20] | Potency [15] | max response [1] -4.5% | outcome [2] | outcome [3] | max response [4] -6.14% | max response [5] -3.55% | outcome [6] | outcome [16] | Potency [7] | Potency [8]

NC(N)=Nc1nc(CSCC/C(N)=N/S(N)(=O)=O)cs1
inactive: outcome [17] | Potency [18] | outcome [9] | outcome [10] | Potency [11] | outcome [19] | Potency [12] | outcome [13] | Potency [14] | Potency [20] | Potency [15] | max response [1] -7.89% | outcome [2] | outcome [3] | max response [4] 30.2% | outcome [5] | outcome [6] | outcome [16] | Potency [7] | Potency [8]

CC1(C)CCC[C@@]2(C)[C@@H]1CC[C@@]1(C)OC(=O)C[C@H]21
inactive: max response [1] 1.92% | max response [2] -1.67% | outcome [3] | max response [4] 5.91% | max response [5] 1.1% | outcome [6] | Potency [7] | Potency [8]

CC1(C)Cc2c(sc(NC(=S)NC(=O)c3ccccc3)c2C(=O)O)CO1
inactive: outcome [1] | outcome [2] | outcome [3] | outcome [4] | outcome [5] | outcome [6] | outcome [16] | Potency [7] | Potency [8]

CC(C)(C)COc1ccc(-n2cc(C(=O)O)cn2)cc1C#N
inactive: outcome [1] | max response [2] 3.28% | outcome [3] | max response [4] 7.58% | max response [5] 3.94% | outcome [6] | Potency [7] | Potency [8]

NC1CCC(Nc2nc(Nc3ccc(C(=O)N4CCCCC4)cc3)c3ncn(-c4cccc(F)c4)c3n2)CC1 (centres undefined)
inactive: outcome [1] | outcome [2] | outcome [3] | max response [4] -2.33% | max response [5] 4.66% | outcome [6] | outcome [16] | Potency [7] | Potency [8]

CO[C@H]1C[C@@H]2CC[C@@H](C)[C@@](O)(O2)C(=O)C(=O)N2CCCC[C@@H]2C(=O)O[C@H]([C@@H](C)C[C@@H]2CC[C@H](O)[C@H](OC)C2)CC(=O)[C@H](C)C=C(C)[C@@H](O)[C@@H](OC)C(=O)[C@H](C)C[C@H](C)C=CC=CC=C1C
inactive: max response [1] -19.3% | max response [2] -97.2% | outcome [3] | max response [4] -8.34% | outcome [5] inactive; activator | outcome [6] | Potency [7] | Potency [8]

NC(=O)NN=Cc1ccc([N+](=O)[O-])o1
inactive: outcome [1] | max response [2] 1.13% | outcome [3] | max response [4] 2.76% | outcome [5] | outcome [6] | Potency [7] | Potency [8]

c1cc(-c2sc(-c3ccncc3)c(-c3ccncc3)c2-c2ccncc2)ccn1
inactive: max response [1] -2.98% | max response [2] -5.01% | outcome [3] | max response [4] 6.28% | max response [5] 4.17% | outcome [6] | Potency [7] | Potency [8]

CC=C(C)C(=O)O[C@H]1C(C)=C[C@]23C(=O)[C@@H](C=C(CO)[C@@H](O)[C@]12O)[C@H]1[C@@H](C[C@H]3C)C1(C)C
inactive: max response [1] 2.46% | outcome [3] | max response [4] -20.1% | max response [5] -20.8% | outcome [6] | Potency [7] | Potency [8]
active: Potency [2] 26.4 µM
